From PubChem BioAssay AID1159580 (chemical genetic matrix, 2015)
Among all 5,500 compounds or so, about 2,000 (36%) were called active. Not shown: some 18% with an inconclusive outcome. Rule as the data show it: active = normalized growth mostly below about 0.91 (no sharp cut-off); inconclusive = no clear call, values can overlap the other calls; inactive = mostly above about 0.92. This is one part of the list.

Experiment: chemical genetic growth profiling, strain panel (AID 1159580);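 also: tested at 20 µM; growth read once vehicle control cultures reached saturation at 30 °C; 1 = growth at the plate median or of vehicle wells; lower values mean less growth of the strain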
Details: S. cerevisiae deletion strains, growth OD
[1] = locus YGR078C, strain PAC10, active compounds read low
[2] = locus YHR030C, strain SLT2, active compounds read low
[3] = locus YMR307W, strain GAS1, active compounds read low
[4] = locus YNL322C, strain KRE1, active compounds read low
[5] = locus YPL241C, strain CIN2, active compounds read low

Measured: normalized growth

CCOC(=O)c1csc(N/N=C2/CCCc3ccccc32)n1
inactive: locus YDR150W, strain NUM1, active compounds read low 0.897 | locus YGR229C, strain SMI1, active compounds read low 0.986 | locus YJR043C, strain POL32, active compounds read low 0.965 | locus YLR058C, strain SHM2 (second series), active compounds read low 0.976 | locus YLR262C, strain YPT6, active compounds read low 0.868 | locus YNL128W, strain TEP1, active compounds read low 0.971 | [4] 1 | locus YOL006C, strain TOP1, active compounds read low 0.849
active: locus YBR229C, strain ROT2, active compounds read low 0.887 | locus YDL101C, strain DUN1, active compounds read low 0.862 | locus YDL134C, strain PPH21, active compounds read low 0.458 | locus YEL061C, strain CIN8, active compounds read low 0.821 | [1] 0.899 | [2] 0.232 | locus YHR087W, strain rtc3, active compounds read low 0.899 | locus YJR075W, strain HOC1, active compounds read low 0.867 | locus YLR039C, strain RIC1, active compounds read low 0.701 | locus YLR085C, strain ARP6, active compounds read low 0.573 | locus YML094W, strain GIM5, active compounds read low 0.749 | locus YMR219W, strain ESC1, active compounds read low 0.92 | locus YMR263W, strain SAP30, active compounds read low 0.88 | [3] 0.631 | locus YNL153C, strain GIM3, active compounds read low 0.915 | locus YNL298W, strain CLA4 (second series), active compounds read low 0.732 | locus YNR030W, strain Alg12, active compounds read low 0.779 | locus YPL055C, strain LGE1, active compounds read low 0.692 | [5] 0.747 | locus YPR135W, strain CTF4, active compounds read low 0.629

Cc1nccc2c1[nH]c1ccccc12
inactive: locus YAL013W, strain DEP1, active compounds read low 1.01 | locus YAL021C, strain ccr4, active compounds read low 0.956 | locus YAL026C, strain drs2, active compounds read low 0.975 | locus YAL030W, strain snc1, active compounds read low 0.992 | locus YAL040C, strain CLN3, active compounds read low 1.11 | locus YBL061C, strain skt5, active compounds read low 0.975 | locus YBR009C, strain hhf1, active compounds read low 0.971 | locus YBR023C, strain chs3, active compounds read low 0.974 | locus YBR171W, strain sec66, active compounds read low 0.969 | locus YBR231C, strain swc5, active compounds read low 0.972 | locus YBR279W, strain paf1, active compounds read low 0.991 | locus YCL011C, strain gbp2, active compounds read low 0.965 | locus YCL016C, strain dcc1, active compounds read low 0.99 | locus YCL061C, strain MRC1 (second series), active compounds read low 1.01 | locus YCL069W, strain vba3, active compounds read low 0.977 | locus YCR088W, strain abp1, active compounds read low 0.977 | locus YDL005C, strain med2, active compounds read low 0.965 | locus YDL040C, strain nat1, active compounds read low 0.983 | locus YDR001C, strain nth1, active compounds read low 0.991 | locus YDR069C, strain doa4, active compounds read low 0.941 | locus YDR137W, strain rgp1, active compounds read low 0.967 | locus YDR159W, strain sac3, active compounds read low 0.989 | locus YDR195W, strain ref2 1.03 | locus YDR297W, strain sur2, active compounds read low 0.976 | locus YDR334W, strain swr1, active compounds read low 0.971 | locus YDR335W, strain msn5, active compounds read low 0.975 | locus YDR363W, strain ESC2, active compounds read low 1 | locus YDR392W, strain spt3, active compounds read low 0.963 | locus YEL003W, strain gim4, active compounds read low 0.983 | locus YEL037C, strain rad23, active compounds read low 0.983 | locus YEL061C, strain CIN8 (second series), active compounds read low 0.944 | locus YER002W, strain NOP16, active compounds read low 0.991 | locus YER015W, strain faa2, active compounds read low 0.991 | locus YER016W, strain bim1, active compounds read low 0.984 | locus YER111C, strain swi4, active compounds read low 0.973 | locus YER155C, strain BEM2 (second series), active compounds read low 0.954 | locus YFR010W, strain ubp6, active compounds read low 0.955 | locus YGL167C, strain pmr1, active compounds read low 0.996 | locus YGL173C, strain kem1, active compounds read low 0.981 | locus YGL227W, strain vid30, active compounds read low 0.976 | locus YGL240W, strain doc1, active compounds read low 0.968 | locus YGL253W, strain hxk2, active compounds read low 0.959 | [1] 1.02 | locus YHR013C, strain ard1, active compounds read low 0.951 | locus YHR027C, strain rpn1, active compounds read low 0.996 | [2] 1.05 | locus YHR079C, strain IRE1, active compounds read low 1.06 | locus YHR142W, strain chs7, active compounds read low 0.97 | locus YJL092W, strain hpr5, active compounds read low 0.963 | locus YJL095W, strain BCK1 (second series), active compounds read low 0.972 | locus YJL095W, strain BCK1, active compounds read low 1.03 | locus YJL115W, strain asf1, active compounds read low 0.975 | locus YJL129C, strain trk1, active compounds read low 0.959 | locus YJL154C, strain vps35, active compounds read low 0.981 | locus YJL164C, strain tpk1, active compounds read low 0.993 | locus YJL166W, strain qcr8, active compounds read low 0.972 | locus YJL187C, strain SWE1, active compounds read low 0.962 | locus YJR066W, strain TOR1, active compounds read low 0.972 | locus YKL160W, strain elf1, active compounds read low 0.995 | locus YKR026C, strain gcn3, active compounds read low 0.983 | locus YKR091W, strain srl3, active compounds read low 0.973 | locus YLL001W, strain dnm1, active compounds read low 0.977 | locus YLL026W, active compounds read low 0.999 | locus YLL041C, strain sdh2, active compounds read low 0.979 | locus YLR027C, strain aat2, active compounds read low 0.995 | locus YLR113W, strain HOG1, active compounds read low 1.04 | locus YLR221C, strain rsa3, active compounds read low 0.971 | locus YLR258W, strain gsy2, active compounds read low 0.991 | locus YLR262C, strain YPT6 (second series), active compounds read low 0.956 | locus YLR320W, strain mms22, active compounds read low 0.97 | locus YLR342W, strain FKS1, active compounds read low 0.968 | locus YLR357W, strain rsc2, active compounds read low 1.04 | locus YLR370C, strain arc18, active compounds read low 0.968 | locus YLR384C, strain iki3, active compounds read low 0.996 | locus YML120C, strain ndi1, active compounds read low 0.982 | locus YMR058W, strain fet3, active compounds read low 0.983 | locus YMR125W, strain sto1, active compounds read low 1.02 | locus YMR129W, active compounds read low 0.984 | locus YMR205C, strain PFK2, active compounds read low 1.01 | locus YMR231W, strain pep5, active compounds read low 0.977 | [3] 1.01 | locus YNL071W, strain lat1, active compounds read low 0.973 | locus YNL183C, strain NPR1, active compounds read low 0.993 | locus YNL197C, strain WHI3, active compounds read low 0.955 | locus YNL209W, strain ssb2, active compounds read low 0.993 | locus YNL248C, strain rpa49, active compounds read low 0.955 | locus YNL322C, strain KRE1 (second series), active compounds read low 0.993 | [4] 1.01 | locus YNR049C, strain mso1, active compounds read low 0.976 | locus YOR001W, strain rrp6, active compounds read low 0.943 | locus YOR070C, strain gyp1, active compounds read low 0.98 | locus YOR080W, strain dia2, active compounds read low 0.986 | locus YOR083W, strain WHI5 (second series), active compounds read low 1.03 | locus YOR083W, strain WHI5, active compounds read low 0.994 | locus YOR106W, strain vam3, active compounds read low 0.958 | locus YOR231W, strain MKK1, active compounds read low 1.06 | locus YOR265W, strain rbl2, active compounds read low 0.972 | locus YOR270C, strain vph1, active compounds read low 0.913 | locus YOR290C, strain snf2, active compounds read low 0.994 | locus YPL051W, strain arl3, active compounds read low 0.988 | locus YPL078C, strain atp4, active compounds read low 0.972 | locus YPL106C, strain sse1, active compounds read low 0.978 | locus YPL240C, strain hsp82, active compounds read low 0.986 | [5] 1.01 | locus YPL256C, strain CLN2, active compounds read low 1.04
active: locus YNL175C, strain NOP13, active compounds read low 0.39
